Consider one sequence from article PMC7862700, “An all-to-all approach to the identification of sequence-specific readers for epigenetic DNA modifications on cytosine”.

Common to all, as to assay: DAPPL (digital affinity profiling via proximity ligation, sequencing); 10 mM Tris-HCl pH 7.5, 50 mM NaCl, 1 mM DTT, 4% glycerol, room temperature, 30 min; GST-TFs on glutathione beads, 16-mer random dsDNA library, 0.1% formaldehyde crosslink after washing; high values mean tight binding
For one assay, the target named is T1, FEV (Homo sapiens, UniProt Q99581 1-238).
T1 sequence: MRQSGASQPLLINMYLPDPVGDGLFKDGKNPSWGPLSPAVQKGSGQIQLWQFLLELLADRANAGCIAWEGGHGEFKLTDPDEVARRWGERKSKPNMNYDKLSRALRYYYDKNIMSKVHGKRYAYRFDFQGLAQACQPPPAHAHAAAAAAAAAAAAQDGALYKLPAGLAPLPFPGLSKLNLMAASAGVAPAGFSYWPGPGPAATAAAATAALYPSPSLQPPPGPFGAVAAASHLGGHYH
Particulars: protein: recombinant; tags: N-terminal GST; dsDNA, one strand shown. In short, it runs like this: (§1)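 After expression in yeast as GST fusions, human transcription factors were bound to glutathione beads, DNA-barcoded and mixed with a tag-only sample. The pools were incubated with 200 nmole of a 16-mer random double-stranded DNA library in Tris/NaCl/DTT/glycerol buffer (30 min, room temperature), washed and crosslinked with 0.1% formaldehyde. Proximity ligation with BsaI/T4 ligase ran for 1 h at 37 °C, before PCR amplification and sequencing on an Illumina NextSeq500. Binding signal is a hexamer's read frequency for a factor divided by its frequency for the tag-only sample.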

A further assay concerns the target ETV5 (Homo sapiens, UniProt P41161 1-510). Particulars: protein: recombinant; tags: N-terminal GST; dsDNA, one strand shown. In short, it runs like this: as §1
For another assay, the target named is HSF1 (Homo sapiens, UniProt Q00613 1-529). Particulars: protein: recombinant; tags: N-terminal GST; chain copies: 3; dsDNA, one strand shown. The method, boiled down: as §1
Another assay has as its target T2, SPIC (Homo sapiens, UniProt Q8N5J4 1-248).
T2 sequence: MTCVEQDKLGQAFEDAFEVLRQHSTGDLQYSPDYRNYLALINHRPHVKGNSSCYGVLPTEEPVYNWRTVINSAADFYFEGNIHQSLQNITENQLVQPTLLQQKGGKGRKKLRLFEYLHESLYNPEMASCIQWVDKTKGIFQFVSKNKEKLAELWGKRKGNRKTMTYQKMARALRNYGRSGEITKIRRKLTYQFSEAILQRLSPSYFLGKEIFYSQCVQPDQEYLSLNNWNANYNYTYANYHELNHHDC
The following applies: protein: recombinant; tags: N-terminal GST; dsDNA, one strand shown. In short, it runs like this:
as §1

The target in a further assay is ELF4 (Homo sapiens, UniProt Q99607 1-663). Particulars: protein: recombinant; tags: N-terminal GST; dsDNA, one strand shown. The method, boiled down:
as §1

The target in the next assay is T3, ELK4 (Homo sapiens, UniProt P28324-2 1-405).
T3 sequence: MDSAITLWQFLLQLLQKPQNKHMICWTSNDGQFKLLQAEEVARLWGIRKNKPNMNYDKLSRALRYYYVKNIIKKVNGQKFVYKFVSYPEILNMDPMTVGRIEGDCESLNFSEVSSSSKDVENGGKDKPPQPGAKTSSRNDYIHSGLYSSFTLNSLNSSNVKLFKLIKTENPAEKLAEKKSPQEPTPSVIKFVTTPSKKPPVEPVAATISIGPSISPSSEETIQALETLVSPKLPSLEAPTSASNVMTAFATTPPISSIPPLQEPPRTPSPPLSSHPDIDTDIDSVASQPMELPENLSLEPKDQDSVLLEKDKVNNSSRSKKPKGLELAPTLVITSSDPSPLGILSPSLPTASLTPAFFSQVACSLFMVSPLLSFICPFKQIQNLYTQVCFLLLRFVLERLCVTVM
Particulars: protein: recombinant; tags: N-terminal GST; dsDNA, one strand shown. The method, boiled down:
as §1

The target of a further assay is T4, ETV2 (Homo sapiens, UniProt O00321 1-342).
T4 sequence: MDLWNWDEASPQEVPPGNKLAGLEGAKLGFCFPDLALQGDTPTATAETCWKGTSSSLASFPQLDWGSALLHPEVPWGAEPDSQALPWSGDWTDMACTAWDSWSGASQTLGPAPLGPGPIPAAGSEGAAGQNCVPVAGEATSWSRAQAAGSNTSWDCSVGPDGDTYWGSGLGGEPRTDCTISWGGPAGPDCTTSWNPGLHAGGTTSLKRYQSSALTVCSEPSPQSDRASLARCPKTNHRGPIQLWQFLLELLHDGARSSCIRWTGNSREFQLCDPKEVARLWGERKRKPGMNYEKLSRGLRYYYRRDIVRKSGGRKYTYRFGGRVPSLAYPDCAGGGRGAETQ
Particulars: protein: recombinant; tags: N-terminal GST; dsDNA, one strand shown. In short, it runs like this: as §1

For the next assay, the target named is T5, ELF3 (Homo sapiens, UniProt P78545 1-371).
T5 sequence: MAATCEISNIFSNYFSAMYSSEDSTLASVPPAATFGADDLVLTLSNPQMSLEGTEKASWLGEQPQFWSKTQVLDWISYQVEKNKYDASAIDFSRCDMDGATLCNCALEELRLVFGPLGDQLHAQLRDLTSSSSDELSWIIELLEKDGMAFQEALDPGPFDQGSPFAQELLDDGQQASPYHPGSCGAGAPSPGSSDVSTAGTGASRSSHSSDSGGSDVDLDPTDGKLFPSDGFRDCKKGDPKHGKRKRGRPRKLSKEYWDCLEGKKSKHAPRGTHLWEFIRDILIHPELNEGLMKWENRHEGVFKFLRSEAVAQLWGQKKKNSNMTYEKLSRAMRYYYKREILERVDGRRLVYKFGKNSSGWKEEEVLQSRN
The following applies: protein: recombinant; tags: N-terminal GST; dsDNA, one strand shown. In short, it runs like this: as §1

Another assay deals with CRX (Homo sapiens, UniProt O43186 1-299). Particulars: protein: recombinant; tags: N-terminal GST; dsDNA, one strand shown. In short, it runs like this: as §1
The target in the next assay is ETV1 (Homo sapiens, UniProt P50549 1-477). The following applies: protein: recombinant; tags: N-terminal GST; dsDNA, one strand shown. In short, it runs like this:
as §1

In the next assay the target is T6, ERF (Homo sapiens, UniProt P50548 1-548).
T6 sequence: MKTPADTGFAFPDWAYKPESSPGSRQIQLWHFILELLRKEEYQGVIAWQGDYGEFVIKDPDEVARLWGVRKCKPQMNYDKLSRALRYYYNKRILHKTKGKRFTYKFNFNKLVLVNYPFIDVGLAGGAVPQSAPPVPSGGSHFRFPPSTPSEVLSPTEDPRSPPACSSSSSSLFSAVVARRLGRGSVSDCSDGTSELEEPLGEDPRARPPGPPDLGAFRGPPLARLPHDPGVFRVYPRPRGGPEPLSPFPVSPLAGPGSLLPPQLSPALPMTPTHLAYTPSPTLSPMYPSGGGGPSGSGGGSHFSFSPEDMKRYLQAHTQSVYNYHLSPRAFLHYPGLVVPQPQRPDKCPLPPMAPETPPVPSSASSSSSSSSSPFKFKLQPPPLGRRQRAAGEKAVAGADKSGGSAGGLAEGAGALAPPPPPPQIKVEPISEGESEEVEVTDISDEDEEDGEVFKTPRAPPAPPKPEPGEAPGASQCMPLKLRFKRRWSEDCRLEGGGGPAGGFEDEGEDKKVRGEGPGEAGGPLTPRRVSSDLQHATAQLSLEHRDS
Particulars: protein: recombinant; tags: N-terminal GST; dsDNA, one strand shown. The method, boiled down:
as §1

A further assay addresses T7, ETV3L (Homo sapiens, UniProt Q6ZN32 1-361).
T7 sequence: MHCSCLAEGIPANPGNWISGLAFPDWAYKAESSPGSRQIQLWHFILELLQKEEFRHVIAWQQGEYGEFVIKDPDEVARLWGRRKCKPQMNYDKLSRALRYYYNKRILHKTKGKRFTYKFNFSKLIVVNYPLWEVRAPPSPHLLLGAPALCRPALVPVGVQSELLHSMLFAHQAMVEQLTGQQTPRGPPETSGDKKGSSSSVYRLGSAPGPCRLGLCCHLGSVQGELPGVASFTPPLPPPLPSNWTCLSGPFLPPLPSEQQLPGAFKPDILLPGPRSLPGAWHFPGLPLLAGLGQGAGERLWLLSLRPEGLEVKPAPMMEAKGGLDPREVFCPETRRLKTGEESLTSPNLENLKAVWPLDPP
The following applies: protein: recombinant; tags: N-terminal GST; dsDNA, one strand shown. The method, boiled down:
as §1

For another assay, the target named is T8, ETS2 (Homo sapiens, UniProt P15036 1-469).
T8 sequence: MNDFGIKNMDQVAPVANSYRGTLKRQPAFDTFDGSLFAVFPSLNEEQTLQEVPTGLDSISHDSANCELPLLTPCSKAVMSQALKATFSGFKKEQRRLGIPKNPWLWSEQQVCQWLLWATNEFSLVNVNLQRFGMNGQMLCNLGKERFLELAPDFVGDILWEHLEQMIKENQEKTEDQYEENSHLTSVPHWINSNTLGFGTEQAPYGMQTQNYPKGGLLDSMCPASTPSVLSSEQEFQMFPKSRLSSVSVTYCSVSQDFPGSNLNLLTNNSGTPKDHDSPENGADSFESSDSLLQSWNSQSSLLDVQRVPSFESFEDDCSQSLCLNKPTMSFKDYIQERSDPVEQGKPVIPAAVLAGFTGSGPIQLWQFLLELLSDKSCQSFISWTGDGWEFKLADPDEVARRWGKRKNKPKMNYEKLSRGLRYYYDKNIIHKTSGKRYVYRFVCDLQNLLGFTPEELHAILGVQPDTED
Particulars: protein: recombinant; tags: N-terminal GST; dsDNA, one strand shown. In short, it runs like this:
as §1

The target of the next assay is T9, SPDEF (Homo sapiens, UniProt O95238 1-335).
T9 sequence: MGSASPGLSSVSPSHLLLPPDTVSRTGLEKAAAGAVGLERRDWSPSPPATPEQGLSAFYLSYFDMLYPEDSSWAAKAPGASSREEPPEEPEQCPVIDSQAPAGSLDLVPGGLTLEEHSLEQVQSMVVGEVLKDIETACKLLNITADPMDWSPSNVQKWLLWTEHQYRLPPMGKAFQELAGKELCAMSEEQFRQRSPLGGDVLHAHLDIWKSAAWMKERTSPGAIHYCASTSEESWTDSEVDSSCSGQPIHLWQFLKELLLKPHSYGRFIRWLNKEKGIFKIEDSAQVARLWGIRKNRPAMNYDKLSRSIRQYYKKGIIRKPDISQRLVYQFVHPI
The following applies: protein: recombinant; tags: N-terminal GST; dsDNA, one strand shown. The method, boiled down:
as §1

The next assay has as its target T10, ETV7 (Homo sapiens, UniProt Q9Y603 1-341).
T10 sequence: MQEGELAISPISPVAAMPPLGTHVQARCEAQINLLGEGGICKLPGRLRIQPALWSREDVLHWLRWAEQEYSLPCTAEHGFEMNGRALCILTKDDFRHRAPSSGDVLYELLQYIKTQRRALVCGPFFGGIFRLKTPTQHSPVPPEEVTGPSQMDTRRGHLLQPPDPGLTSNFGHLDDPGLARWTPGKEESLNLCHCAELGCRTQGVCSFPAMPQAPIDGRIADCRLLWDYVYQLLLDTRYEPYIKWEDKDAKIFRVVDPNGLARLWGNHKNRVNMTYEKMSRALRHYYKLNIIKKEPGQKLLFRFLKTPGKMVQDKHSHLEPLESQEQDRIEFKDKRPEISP
Particulars: protein: recombinant; tags: N-terminal GST; dsDNA, one strand shown. In short, it runs like this: as §1

In a further assay the target is T11, ELF5 (Homo sapiens, UniProt Q9UKW6-2 1-255).
T11 sequence: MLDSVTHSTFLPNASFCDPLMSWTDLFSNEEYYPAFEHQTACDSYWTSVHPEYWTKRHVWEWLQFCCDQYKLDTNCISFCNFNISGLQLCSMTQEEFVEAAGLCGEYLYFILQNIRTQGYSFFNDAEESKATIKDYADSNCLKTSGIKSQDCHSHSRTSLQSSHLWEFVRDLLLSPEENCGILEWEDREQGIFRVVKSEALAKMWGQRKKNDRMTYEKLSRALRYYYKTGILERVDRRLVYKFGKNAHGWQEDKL
The following applies: protein: recombinant; tags: N-terminal GST; dsDNA, one strand shown. The method, boiled down: as §1

The next assay addresses T12, ETV3 (Homo sapiens, UniProt P41162-2 1-143).
T12 sequence: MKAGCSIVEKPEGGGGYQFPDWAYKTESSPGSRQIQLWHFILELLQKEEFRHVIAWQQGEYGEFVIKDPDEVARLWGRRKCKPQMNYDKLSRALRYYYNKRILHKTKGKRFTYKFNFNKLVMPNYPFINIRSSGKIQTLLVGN
The following applies: protein: recombinant; tags: N-terminal GST; dsDNA, one strand shown. The method, boiled down:
as §1

In a further assay the target is ETV6 (Homo sapiens, UniProt P41212 1-452). The following applies: protein: recombinant; tags: N-terminal GST; dsDNA, one strand shown. The method, boiled down: as §1
Sequence of ETV6 (P41212 whole entry): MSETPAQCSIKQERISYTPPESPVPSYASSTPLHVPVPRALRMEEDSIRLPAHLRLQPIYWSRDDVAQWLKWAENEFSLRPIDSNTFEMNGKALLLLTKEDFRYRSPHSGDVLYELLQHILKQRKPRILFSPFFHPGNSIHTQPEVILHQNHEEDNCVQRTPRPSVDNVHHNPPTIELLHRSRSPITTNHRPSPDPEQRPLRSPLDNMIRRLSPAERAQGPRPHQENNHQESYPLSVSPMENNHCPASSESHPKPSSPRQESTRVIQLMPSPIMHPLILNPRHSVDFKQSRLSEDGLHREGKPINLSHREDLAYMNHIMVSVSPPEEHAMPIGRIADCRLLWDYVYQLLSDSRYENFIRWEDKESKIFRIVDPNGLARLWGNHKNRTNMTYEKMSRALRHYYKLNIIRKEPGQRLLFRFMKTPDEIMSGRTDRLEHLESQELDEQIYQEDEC

Sequence of ELF4 (Q99607 whole entry): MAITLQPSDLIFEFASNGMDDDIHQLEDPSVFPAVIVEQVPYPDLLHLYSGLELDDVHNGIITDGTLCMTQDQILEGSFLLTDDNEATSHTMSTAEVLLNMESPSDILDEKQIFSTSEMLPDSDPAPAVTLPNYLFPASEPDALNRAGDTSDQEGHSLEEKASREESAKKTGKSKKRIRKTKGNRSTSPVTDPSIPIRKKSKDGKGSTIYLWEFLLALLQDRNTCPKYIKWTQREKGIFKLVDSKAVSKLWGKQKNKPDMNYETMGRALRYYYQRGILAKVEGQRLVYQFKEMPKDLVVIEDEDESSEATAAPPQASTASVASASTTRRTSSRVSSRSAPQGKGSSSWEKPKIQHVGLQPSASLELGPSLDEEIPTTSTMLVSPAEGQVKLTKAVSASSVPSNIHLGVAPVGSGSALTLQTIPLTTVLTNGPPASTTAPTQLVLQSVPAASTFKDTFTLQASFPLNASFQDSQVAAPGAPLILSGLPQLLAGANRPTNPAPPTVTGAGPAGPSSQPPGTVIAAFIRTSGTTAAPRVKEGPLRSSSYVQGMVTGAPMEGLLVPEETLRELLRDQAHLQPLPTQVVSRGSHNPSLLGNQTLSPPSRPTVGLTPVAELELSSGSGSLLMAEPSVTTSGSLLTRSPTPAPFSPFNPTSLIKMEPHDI
Sequence of ETV5 (P41161 whole entry): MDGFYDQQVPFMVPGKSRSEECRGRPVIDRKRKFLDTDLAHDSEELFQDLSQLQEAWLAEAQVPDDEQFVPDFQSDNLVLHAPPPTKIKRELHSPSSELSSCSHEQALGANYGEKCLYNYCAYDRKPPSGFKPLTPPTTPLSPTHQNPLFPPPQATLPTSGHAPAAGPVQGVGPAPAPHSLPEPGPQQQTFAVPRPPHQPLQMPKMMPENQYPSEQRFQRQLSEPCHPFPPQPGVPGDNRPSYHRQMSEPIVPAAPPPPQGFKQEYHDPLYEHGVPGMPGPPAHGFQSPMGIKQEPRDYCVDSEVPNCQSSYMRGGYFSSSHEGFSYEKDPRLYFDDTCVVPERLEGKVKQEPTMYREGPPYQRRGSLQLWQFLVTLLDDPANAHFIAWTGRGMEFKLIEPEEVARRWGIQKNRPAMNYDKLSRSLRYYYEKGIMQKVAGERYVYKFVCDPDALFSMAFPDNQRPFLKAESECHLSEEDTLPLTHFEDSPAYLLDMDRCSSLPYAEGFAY
Sequence of HSF1 (Q00613 whole entry): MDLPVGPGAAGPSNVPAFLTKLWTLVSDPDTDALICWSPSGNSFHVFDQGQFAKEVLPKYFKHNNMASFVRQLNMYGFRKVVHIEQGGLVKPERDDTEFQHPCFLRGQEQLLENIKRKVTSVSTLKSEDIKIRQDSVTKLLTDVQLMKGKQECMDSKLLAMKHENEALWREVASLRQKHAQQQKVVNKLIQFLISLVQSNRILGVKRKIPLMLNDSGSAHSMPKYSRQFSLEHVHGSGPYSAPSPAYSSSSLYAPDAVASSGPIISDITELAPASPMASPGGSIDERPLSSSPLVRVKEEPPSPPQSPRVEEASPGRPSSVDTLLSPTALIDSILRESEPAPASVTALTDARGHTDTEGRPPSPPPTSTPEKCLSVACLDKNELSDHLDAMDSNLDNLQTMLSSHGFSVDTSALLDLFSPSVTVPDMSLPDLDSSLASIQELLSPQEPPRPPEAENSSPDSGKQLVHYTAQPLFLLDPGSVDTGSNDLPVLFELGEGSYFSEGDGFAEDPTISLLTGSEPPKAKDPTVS
Sequence of ETV1 (P50549 whole entry): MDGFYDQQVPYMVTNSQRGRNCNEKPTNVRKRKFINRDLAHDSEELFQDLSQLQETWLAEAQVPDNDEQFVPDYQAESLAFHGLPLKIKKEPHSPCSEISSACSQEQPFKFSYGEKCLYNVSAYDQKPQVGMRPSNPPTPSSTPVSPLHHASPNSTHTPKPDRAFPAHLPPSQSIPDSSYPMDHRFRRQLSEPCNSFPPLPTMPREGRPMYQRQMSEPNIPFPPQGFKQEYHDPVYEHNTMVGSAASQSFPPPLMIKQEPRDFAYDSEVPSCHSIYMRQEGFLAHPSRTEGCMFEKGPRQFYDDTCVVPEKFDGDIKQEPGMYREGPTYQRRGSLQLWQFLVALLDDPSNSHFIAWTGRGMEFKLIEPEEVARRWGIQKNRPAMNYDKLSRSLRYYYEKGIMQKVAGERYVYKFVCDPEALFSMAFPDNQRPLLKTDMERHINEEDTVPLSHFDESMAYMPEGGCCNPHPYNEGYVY
Sequence of CRX (O43186 whole entry): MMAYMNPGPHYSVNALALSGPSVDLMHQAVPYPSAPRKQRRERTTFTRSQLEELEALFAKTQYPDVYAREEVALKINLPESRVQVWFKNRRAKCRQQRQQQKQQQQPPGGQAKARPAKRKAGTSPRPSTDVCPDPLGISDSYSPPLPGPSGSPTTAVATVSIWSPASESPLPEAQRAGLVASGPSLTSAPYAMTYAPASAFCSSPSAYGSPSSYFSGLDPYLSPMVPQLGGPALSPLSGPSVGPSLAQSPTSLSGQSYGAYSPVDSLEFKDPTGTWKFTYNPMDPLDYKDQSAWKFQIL

For the sequence CTTATG, the binding signal is 1.35 fold enrichment (6-mer frequency, TF over GST control) in the assay with FEV; 1.5 fold enrichment (6-mer frequency, TF over GST control) in the assay with ETV5; 1.64 fold enrichment (6-mer frequency, TF over GST control) in the assay with HSF1; 1.33 fold enrichment (6-mer frequency, TF over GST control) in the assay with SPIC; 1.49 fold enrichment (6-mer frequency, TF over GST control) with ELF4; 1.55 fold enrichment (6-mer frequency, TF over GST control) in the assay with ELK4. For the same sequence, the binding signal with ETV2 was 1.37 fold enrichment (6-mer frequency, TF over GST control); with ELF3, 1.45 fold enrichment (6-mer frequency, TF over GST control); in the assay with CRX, 2.2 fold enrichment (6-mer frequency, TF over GST control); in the assay with ETV1, 1.58 fold enrichment (6-mer frequency, TF over GST control); with ERF, 1.52 fold enrichment (6-mer frequency, TF over GST control); with ETV3L, 1.35 fold enrichment (6-mer frequency, TF over GST control). Further, the binding signal with ETS2 is 1.43 fold enrichment (6-mer frequency, TF over GST control); in the assay with SPDEF, 1.53 fold enrichment (6-mer frequency, TF over GST control); with ETV7, 1.47 fold enrichment (6-mer frequency, TF over GST control); in the assay with ELF5 it was 1.42 fold enrichment (6-mer frequency, TF over GST control); in the assay with ETV3, 1.64 fold enrichment (6-mer frequency, TF over GST control); with ETV6, 1.4 fold enrichment (6-mer frequency, TF over GST control).
